# According to the supplement of paper PMC4466140:
# Assays:
# Assay in all cases: SPOT peptide array binding signal intensity (averaged, normalized) (arbitrary units (background-subtracted, floor 0; scale differs between SH3 domains)); higher = stronger binding of the SH3 domain to the peptide
# CaNbp2 = biological target: CaNbp2
# In short: (§1)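 Four yeast species supplied the SH3 domains, which were expressed as GST fusions in E. coli BL21(DE3) and purified on glutathione Sepharose. Incubation with cellulose membranes carrying synthetic 15-mer peptides, cysteines exchanged for serines, ran overnight at 4°C at 10 μg/ml in TBS-based blocking buffer. Binding signal is reported as normalized, background-subtracted spot intensity averaged over replicates, in arbitrary units not shared between domains.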
# CaRvs167 = biological target: CaRvs167
# In short: as §1
# CaRvs167-3 = biological target: CaRvs167-3
# In short: as §1
# CaSho1 = biological target: CaSho1
# In short: as §1
# CaSla1-D1-D2 = biological target: CaSla1-D1-D2
# In short: as §1
# CaSla1-D3 = biological target: CaSla1-D3
# In short: as §1
# ScAbp1 = biological target: ScAbp1
# In short: as §1
# ScBbc1 = biological target: ScBbc1
# In short: as §1
# ScBem1-D1 = biological target: ScBem1-D1
# In short: as §1
# ScBzz1-D1 = biological target: ScBzz1-D1
# In short: as §1
# ScBzz1-D2 = biological target: ScBzz1-D2
# In short: as §1
# ScCyk3 = biological target: ScCyk3
# In short: as §1
# ScFus1 = biological target: ScFus1
# In short: as §1
# ScHof1 = biological target: ScHof1
# In short: as §1
# ScHse1 = biological target: ScHse1
# In short: as §1
# ScLsb1 = biological target: ScLsb1
# In short: as §1
# ScLsb2 = biological target: ScLsb2
# In short: as §1
# ScLsb3 = biological target: ScLsb3
# In short: as §1
# ScLsb4 = biological target: ScLsb4
# In short: as §1
# ScMyo3 = biological target: ScMyo3
# In short: as §1
# ScMyo5 = biological target: ScMyo5
# In short: as §1
# ScNbp2 = biological target: ScNbp2
# In short: as §1
# ScPex13 = biological target: ScPex13
# In short: as §1
# ScRvs167 = biological target: ScRvs167
# In short: as §1
# ScSho1 = biological target: ScSho1
# In short: as §1
# ScSla1-D1-D2 = biological target: ScSla1-D1-D2
# In short: as §1
# ScSla1-D3 = biological target: ScSla1-D3
# In short: as §1
# SpAbp1-D1 = biological target: SpAbp1-D1
# In short: as §1
# SpBbc1 = biological target: SpBbc1
# In short: as §1
# SpBzz1-D1 = biological target: SpBzz1-D1
# In short: as §1
# SpBzz1-D2 = biological target: SpBzz1-D2
# In short: as §1
# SpCyk3 = biological target: SpCyk3
# In short: as §1
# SpHof1 = biological target: SpHof1
# In short: as §1
# SpHof1-2 = biological target: SpHof1-2
# In short: as §1
# SpHof1-3 = biological target: SpHof1-3
# In short: as §1
# SpHse1 = biological target: SpHse1
# In short: as §1
# SpLsb1 = biological target: SpLsb1
# In short: as §1
# SpLsb4 = biological target: SpLsb4
# In short: as §1
# SpMyo1 = biological target: SpMyo1
# In short: as §1
# SpNbp2 = biological target: SpNbp2
# In short: as §1
# SpPex13 = biological target: SpPex13
# In short: as §1
# SpRvs167 = biological target: SpRvs167
# In short: as §1
# SpSla1-D1-D2 = biological target: SpSla1-D1-D2
# In short: as §1
# SpSla1-D3 = biological target: SpSla1-D3
# In short: as §1
# AgAbp1 = biological target: AgAbp1
# In short: as §1
# AgBbc1 = biological target: AgBbc1
# In short: as §1
# AgBem1-D1 = biological target: AgBem1-D1
# In short: as §1
# AgBzz1-D1 = biological target: AgBzz1-D1
# In short: as §1
# AgBzz1-D2 = biological target: AgBzz1-D2
# In short: as §1
# AgCyk3 = biological target: AgCyk3
# In short: as §1
# AgFus1 = biological target: AgFus1
# In short: as §1
# AgHof1 = biological target: AgHof1
# In short: as §1
# AgHse1 = biological target: AgHse1
# In short: as §1
# AgLsb1 = biological target: AgLsb1
# In short: as §1
# AgLsb4 = biological target: AgLsb4
# In short: as §1
# AgMyo5 = biological target: AgMyo5
# In short: as §1
# AgNbp2 = biological target: AgNbp2
# In short: as §1
# AgRvs167 = biological target: AgRvs167
# In short: as §1
# AgSho1 = biological target: AgSho1
# In short: as §1
# AgSla1-D1-D2 = biological target: AgSla1-D1-D2
# In short: as §1
# AgSla1-D3 = biological target: AgSla1-D3
# In short: as §1
# CaAbp1-D1 = biological target: CaAbp1-D1
# In short: as §1
# CaAbp1-D2 = biological target: CaAbp1-D2
# In short: as §1
# CaBbc1 = biological target: CaBbc1
# In short: as §1
# CaBem1-D1 = biological target: CaBem1-D1
# In short: as §1
# CaBzz1-D1 = biological target: CaBzz1-D1
# In short: as §1
# CaBzz1-D2 = biological target: CaBzz1-D2
# In short: as §1
# CaCyk3 = biological target: CaCyk3
# In short: as §1
# CaFus1 = biological target: CaFus1
# In short: as §1
# CaHof1 = biological target: CaHof1
# In short: as §1
# CaHse1 = biological target: CaHse1
# In short: as §1
# CaLsb1 = biological target: CaLsb1
# In short: as §1
# CaLsb4 = biological target: CaLsb4
# In short: as §1
# CaMyo5 = biological target: CaMyo5
# In short: as §1
binder,measurement,setting,value
FVLRYYILIPHEQWD,SPOT peptide array binding signal intensity,CaNbp2,595
same,SPOT peptide array binding signal intensity,CaRvs167,216
same,SPOT peptide array binding signal intensity,CaRvs167-3,119
same,SPOT peptide array binding signal intensity,CaSho1,666
same,SPOT peptide array binding signal intensity,CaSla1-D1-D2,≤ 0
same,SPOT peptide array binding signal intensity,CaSla1-D3,163
same,SPOT peptide array binding signal intensity,ScAbp1,≤ 0
same,SPOT peptide array binding signal intensity,ScBbc1,≤ 0
same,SPOT peptide array binding signal intensity,ScBem1-D1,14.5
same,SPOT peptide array binding signal intensity,ScBzz1-D1,14
same,SPOT peptide array binding signal intensity,ScBzz1-D2,28
same,SPOT peptide array binding signal intensity,ScCyk3,35
same,SPOT peptide array binding signal intensity,ScFus1,1310
same,SPOT peptide array binding signal intensity,ScHof1,≤ 0
same,SPOT peptide array binding signal intensity,ScHse1,1060
same,SPOT peptide array binding signal intensity,ScLsb1,≤ 0
same,SPOT peptide array binding signal intensity,ScLsb2,1.5
same,SPOT peptide array binding signal intensity,ScLsb3,67
same,SPOT peptide array binding signal intensity,ScLsb4,5
same,SPOT peptide array binding signal intensity,ScMyo3,1.5
same,SPOT peptide array binding signal intensity,ScMyo5,3
same,SPOT peptide array binding signal intensity,ScNbp2,187
same,SPOT peptide array binding signal intensity,ScPex13,7.5
same,SPOT peptide array binding signal intensity,ScRvs167,9.83
same,SPOT peptide array binding signal intensity,ScSho1,1100
same,SPOT peptide array binding signal intensity,ScSla1-D1-D2,7.5
same,SPOT peptide array binding signal intensity,ScSla1-D3,51
same,SPOT peptide array binding signal intensity,SpAbp1-D1,59.5
same,SPOT peptide array binding signal intensity,SpBbc1,2
same,SPOT peptide array binding signal intensity,SpBzz1-D1,20.5
same,SPOT peptide array binding signal intensity,SpBzz1-D2,3.25
same,SPOT peptide array binding signal intensity,SpCyk3,27.5
same,SPOT peptide array binding signal intensity,SpHof1,79.5
same,SPOT peptide array binding signal intensity,SpHof1-2,32.5
same,SPOT peptide array binding signal intensity,SpHof1-3,554
same,SPOT peptide array binding signal intensity,SpHse1,954
same,SPOT peptide array binding signal intensity,SpLsb1,2.5
same,SPOT peptide array binding signal intensity,SpLsb4,11.5
same,SPOT peptide array binding signal intensity,SpMyo1,13.2
same,SPOT peptide array binding signal intensity,SpNbp2,574
same,SPOT peptide array binding signal intensity,SpPex13,47.5
same,SPOT peptide array binding signal intensity,SpRvs167,10.7
same,SPOT peptide array binding signal intensity,SpSla1-D1-D2,1
same,SPOT peptide array binding signal intensity,SpSla1-D3,9.5
WRPRIVPILPYITRL,SPOT peptide array binding signal intensity,AgAbp1,6
same,SPOT peptide array binding signal intensity,AgBbc1,13.5
same,SPOT peptide array binding signal intensity,AgBem1-D1,108
same,SPOT peptide array binding signal intensity,AgBzz1-D1,11
same,SPOT peptide array binding signal intensity,AgBzz1-D2,7.5
same,SPOT peptide array binding signal intensity,AgCyk3,9
same,SPOT peptide array binding signal intensity,AgFus1,90
same,SPOT peptide array binding signal intensity,AgHof1,132
same,SPOT peptide array binding signal intensity,AgHse1,434
same,SPOT peptide array binding signal intensity,AgLsb1,11
same,SPOT peptide array binding signal intensity,AgLsb4,22
same,SPOT peptide array binding signal intensity,AgMyo5,2.5
same,SPOT peptide array binding signal intensity,AgNbp2,140
same,SPOT peptide array binding signal intensity,AgRvs167,2
same,SPOT peptide array binding signal intensity,AgSho1,17
same,SPOT peptide array binding signal intensity,AgSla1-D1-D2,6.5
same,SPOT peptide array binding signal intensity,AgSla1-D3,4
same,SPOT peptide array binding signal intensity,CaAbp1-D1,109
same,SPOT peptide array binding signal intensity,CaAbp1-D2,92.5
same,SPOT peptide array binding signal intensity,CaBbc1,58.8
same,SPOT peptide array binding signal intensity,CaBem1-D1,22
same,SPOT peptide array binding signal intensity,CaBzz1-D1,49.5
same,SPOT peptide array binding signal intensity,CaBzz1-D2,24.2
same,SPOT peptide array binding signal intensity,CaCyk3,29.5
same,SPOT peptide array binding signal intensity,CaFus1,460
same,SPOT peptide array binding signal intensity,CaHof1,2
same,SPOT peptide array binding signal intensity,CaHse1,32
same,SPOT peptide array binding signal intensity,CaLsb1,3.5
same,SPOT peptide array binding signal intensity,CaLsb4,56
same,SPOT peptide array binding signal intensity,CaMyo5,1.5
same,SPOT peptide array binding signal intensity,CaNbp2,574
same,SPOT peptide array binding signal intensity,CaRvs167,54
same,SPOT peptide array binding signal intensity,CaRvs167-3,56
same,SPOT peptide array binding signal intensity,CaSho1,298
same,SPOT peptide array binding signal intensity,CaSla1-D1-D2,6
same,SPOT peptide array binding signal intensity,CaSla1-D3,2
same,SPOT peptide array binding signal intensity,ScAbp1,17
same,SPOT peptide array binding signal intensity,ScBbc1,4.25
same,SPOT peptide array binding signal intensity,ScBem1-D1,1
same,SPOT peptide array binding signal intensity,ScBzz1-D1,1.5
same,SPOT peptide array binding signal intensity,ScBzz1-D2,15.5
same,SPOT peptide array binding signal intensity,ScCyk3,33
same,SPOT peptide array binding signal intensity,ScFus1,75
same,SPOT peptide array binding signal intensity,ScHof1,365
same,SPOT peptide array binding signal intensity,ScHse1,636
same,SPOT peptide array binding signal intensity,ScLsb1,32.5
same,SPOT peptide array binding signal intensity,ScLsb2,7
same,SPOT peptide array binding signal intensity,ScLsb3,148
same,SPOT peptide array binding signal intensity,ScLsb4,18.5
same,SPOT peptide array binding signal intensity,ScMyo3,2
same,SPOT peptide array binding signal intensity,ScMyo5,0.5
same,SPOT peptide array binding signal intensity,ScNbp2,224
same,SPOT peptide array binding signal intensity,ScPex13,1
same,SPOT peptide array binding signal intensity,ScRvs167,251
same,SPOT peptide array binding signal intensity,ScSho1,182
same,SPOT peptide array binding signal intensity,ScSla1-D1-D2,≤ 0
same,SPOT peptide array binding signal intensity,ScSla1-D3,≤ 0
same,SPOT peptide array binding signal intensity,SpAbp1-D1,36
same,SPOT peptide array binding signal intensity,SpBbc1,7
same,SPOT peptide array binding signal intensity,SpBzz1-D1,179
same,SPOT peptide array binding signal intensity,SpBzz1-D2,1.5
same,SPOT peptide array binding signal intensity,SpCyk3,10
same,SPOT peptide array binding signal intensity,SpHof1,14.5
same,SPOT peptide array binding signal intensity,SpHof1-2,18.5
same,SPOT peptide array binding signal intensity,SpHof1-3,328
same,SPOT peptide array binding signal intensity,SpHse1,315
same,SPOT peptide array binding signal intensity,SpLsb1,3
same,SPOT peptide array binding signal intensity,SpLsb4,157
same,SPOT peptide array binding signal intensity,SpMyo1,107
same,SPOT peptide array binding signal intensity,SpNbp2,55.5
same,SPOT peptide array binding signal intensity,SpPex13,6.5
same,SPOT peptide array binding signal intensity,SpRvs167,167
same,SPOT peptide array binding signal intensity,SpSla1-D1-D2,≤ 0
same,SPOT peptide array binding signal intensity,SpSla1-D3,≤ 0
